Source: PubChem BioAssay (National Center for Advancing Translational Sciences (NCATS))
This is a sample that favours compounds with a hit; in the whole collection about 17% have one here.
TDP1 inh = qHTS Assay for Inhibitors of Tyrosyl-DNA Phosphodiesterase (TDP1) | Tyrosyl-DNA phosphodiesterase 1 (Homo sapiens), Q9NUW8 | recombinant TDP1, AlphaScreen DNA substrate cleavage | Potency, µM (doses to about 130 µM), for inactives: top-dose activity change, negative = inhibition, actives largely listed as inhibitors | 350,000 tested, 0.28% active; also: % is scaled to controls: 0 for no effect and ±100 for the full control effect; nearly all actives have a fitted effect of over 40% in size
Target sequence (Q9NUW8 whole entry, looked up): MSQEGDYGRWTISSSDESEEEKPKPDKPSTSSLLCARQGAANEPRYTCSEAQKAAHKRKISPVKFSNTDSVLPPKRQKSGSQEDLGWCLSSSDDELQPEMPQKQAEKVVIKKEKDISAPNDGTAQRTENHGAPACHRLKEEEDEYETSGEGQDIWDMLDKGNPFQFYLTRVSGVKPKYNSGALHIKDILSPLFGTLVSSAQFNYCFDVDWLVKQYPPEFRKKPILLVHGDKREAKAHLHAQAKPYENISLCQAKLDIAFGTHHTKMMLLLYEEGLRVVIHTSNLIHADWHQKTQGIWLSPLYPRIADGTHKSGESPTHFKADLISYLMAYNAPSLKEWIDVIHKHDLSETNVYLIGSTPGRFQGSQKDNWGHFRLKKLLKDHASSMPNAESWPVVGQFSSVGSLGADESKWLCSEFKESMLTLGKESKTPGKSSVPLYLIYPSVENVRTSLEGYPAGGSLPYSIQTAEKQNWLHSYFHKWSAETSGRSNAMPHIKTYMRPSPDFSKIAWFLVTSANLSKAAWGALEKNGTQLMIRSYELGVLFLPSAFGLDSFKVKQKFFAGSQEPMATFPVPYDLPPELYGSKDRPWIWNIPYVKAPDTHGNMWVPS
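AlphaScreen read-out: signal falls as enzyme removes the 3' tyrosine-FITC from a 5'-biotinylated DNA oligo (15 nM, 5 min, RT). Enzyme was E. coli-made recombinant Tdp1 at 1 nM, exposed to compound for 15 min beforehand; beads 10 ug/ml, 10 min.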
DT40 TDP1 no CPT = qHTS for Inhibitors of human tyrosyl-DNA phosphodiesterase 1 (TDP1): qHTS in cells in absence of CPT; DT40 Tdp1-/- hTDP1 cells, no CPT, ATP luminescence, 48 h; Potency, µM (doses to about 46.2 µM), for inactives: at the highest dose activity change, negative = growth inhibition, most hits filed as inhibitors; 420,000 tested, 15% active; AID 686978, 2013; also: % is scaled to controls: 0 for no effect and ±100 for the full control effect; nearly all actives have a fitted effect of over 55% in size
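Cells were dispensed at 400 per well, compounds added by pin tool, plates incubated ≥48 hr at 37 °C, then CellTiter-Glo added for 30 min at room temperature before luminescence reading. Line: DT40 Tdp1-/- complemented with hTDP1; camptothecin omitted.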
TDP1 cell CPT = qHTS for Inhibitors of human tyrosyl-DNA phosphodiesterase 1 (TDP1): qHTS in cells in presence of CPT; chicken DT40 Tdp1-/-;hTDP1 cells + 20 nM CPT, ATP luminescence, 48 h; Potency, µM (top dose mostly 46.2 µM), for inactives: at the top dose activity change, negative = growth inhibition, usual class: inhibitors; 420,000 tested, 12% active; AID 686979, 2013; also: % is scaled to controls: 0 for no effect and ±100 for the full control effect; nearly all actives have a fitted effect of over 55% in size
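Cell growth measured by CellTiter-Glo luminescence after a minimum 48 h, 37 C compound exposure with 20 nM CPT in Tdp1-knockout DT40 cells stably expressing hTDP1, seeded 400/well; qHTS titration format.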
ClpP mod = qHTS Assay for Activators of ClpP; Potency, µM (titrated, usually from 57.5 µM), for the others: at the top dose activity change, negative = active; ATP-dependent Clp protease proteolytic subunit (Bacillus subtilis (strain 168)), P80244; AID 651965, 2013; purified B. subtilis ClpP, FRET peptide cleavage, 20 min; 340,000 tested, 1.9% active; active = well fitted falling curve with a large enough effect; inconclusive = small, poorly fitted or top-dose-only effect; inactive = no such curve, though single readings can be large or run the other way; also: the source files actives as falling curves though it sought activators and does not explain the sign; nearly all actives have a fitted effect of over 65% in size
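ClpP 10 microg/mL final, pH 8 Tris/KCl buffer with BSA, glycerol, Tween-20; compound pinned in; FRET-FV substrate; RT 20 min; Ex320/Em430; ΔFRET vs ADEP 5.8 microM, DMSO, no enzyme.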
The depositor's hits bear a star; ! = repeats disagree; [ ] = another dose, or the depositor's remark. Unless noted, calls follow the shape of the dose curve; as a rule, active = well fitted curve in the direction sought with a large enough effect; inconclusive = small, poorly fitted or top-dose-only effect, or another doubt; inactive = no such curve, though single readings can be large; an effect the other way counts as inactive or inconclusive. Potency is read from the fitted curve at half-maximal effect.

Screening Cc1sc2ncn(CC(=O)Nc3cccc(C(F)(F)F)c3)c(=O)c2c1S(=O)(=O)N1CCN(C)CC1 returned TDP1 inh 0.0%, DT40 TDP1 no CPT -86.5%, TDP1 cell CPT inconclusive and ClpP mod 1.8%.
Screening COc1cccc(-c2sc3ccc(OC)cc3c2-c2cnc(N3CCOCC3)nc2)c1 returned DT40 TDP1 no CPT -24.2%, TDP1 cell CPT -9.3% and ClpP mod inconclusive.
For CC(C)(C)OC(=O)N1CCN(C(=O)c2cccnc2Cl)CC1 the results were TDP1 inh 0.0%, DT40 TDP1 no CPT 4.8%, TDP1 cell CPT -10.0% and ClpP mod -1.1%.
Screening CCCSc1nnc(CNC(=O)C23CC4CC(CC(C4)C2)C3)n1Cc1ccccc1 returned TDP1 inh 0.6%, DT40 TDP1 no CPT inconclusive, TDP1 cell CPT 16.4µM* and ClpP mod -3.0%.
Screening Cc1nn(C)c2c1c(C(F)(F)F)cc(=O)n2Cc1ccc(Br)cc1F returned TDP1 inh 3.2%, DT40 TDP1 no CPT 0.1%, TDP1 cell CPT -3.3% and ClpP mod inconclusive.
For C=CCn1c(Sc2ncc([N+](=O)[O-])s2)n[nH]c1=O the results were TDP1 inh 7.7%, DT40 TDP1 no CPT 0.92µM*, TDP1 cell CPT 0.411µM* and ClpP mod -0.5%.
For CCOC(=O)C1=CCN(S(=O)(=O)c2ccc(C)cc2)C1c1cccs1 (stereo not given) the results were DT40 TDP1 no CPT inconclusive, TDP1 cell CPT -49.3% and ClpP mod -0.1%.
For COc1ccc(S(=O)(=O)/N=C2\C=C(Nc3ccc(O)cc3)C(=O)c3ccccc32)cc1 the results were TDP1 inh 10.2%, DT40 TDP1 no CPT 1.46µM* and TDP1 cell CPT 0.82µM*.
CC(Oc1cccc(Cl)c1)C(=O)Nc1nc(-c2ccccn2)cs1 (stereo not given) was read as TDP1 inh -1.5%, DT40 TDP1 no CPT 5.17µM* and TDP1 cell CPT 3.26µM*.
Screening CCOC(=O)[C@@H](C)NS(=O)(=O)N(Cc1ccccc1)[C@H](C(=O)OC)C(C)C returned TDP1 inh -0.1%, DT40 TDP1 no CPT inconclusive, TDP1 cell CPT inconclusive and ClpP mod 1.9%.
Screening O=C(Nc1cccc2c1CCCC2)c1ccc(Cl)c([N+](=O)[O-])c1 returned TDP1 inh 5.4%, DT40 TDP1 no CPT 16.4µM*, TDP1 cell CPT inconclusive and ClpP mod -2.3%.
`CCc1ccc(S(=O)(=O)NCCc2csc3nc(-c4ccccc4)nn23)s1` gave TDP1 inh 2.6%, DT40 TDP1 no CPT 23.1µM*, TDP1 cell CPT 20.6µM* and ClpP mod -2.3%.
For COc1ccc(Br)cc1C1Nc2cccc3cccc(c23)N1 the results were DT40 TDP1 no CPT inconclusive, TDP1 cell CPT inconclusive and ClpP mod -1.8%.
Screening CCCC(=O)N(c1ccc2oc3c(c2c1)CCCC3)S(=O)(=O)c1cc(C)ccc1C returned ClpP mod -0.8%.
O=C1C(Cc2ccccc2)Nc2ncnc(N3CCc4ccccc4C3)c2N1Cc1ccccc1 (stereo not given) was read as TDP1 inh 2.7%, DT40 TDP1 no CPT 16.4µM*, TDP1 cell CPT inconclusive and ClpP mod -7.6%.
CSc1cccc(NC(=O)c2sc3nc4n(c(=O)c3c2C)CCC4)c1 was read as TDP1 inh 3.8%, DT40 TDP1 no CPT -11.2%, TDP1 cell CPT inconclusive and ClpP mod 0.2%.
`O=C1c2ccccc2NC(c2cc(Br)c3c(c2)OCO3)N1Cc1ccco1` (stereo not given) gave TDP1 inh 5.0%, DT40 TDP1 no CPT 17.8µM*, TDP1 cell CPT inconclusive and ClpP mod 4.7%.
Screening Cc1ccc(-n2[nH]c(C)c(/C=N/NC(=O)c3ccc(O)cc3O)c2=O)cc1 returned DT40 TDP1 no CPT 5.17µM*, TDP1 cell CPT 11.6µM* and ClpP mod -9.0%.
COc1ccc(CCN(C)c2ccc(C(N)=O)cc2[N+](=O)[O-])cc1OC was read as TDP1 inh 7.7%, DT40 TDP1 no CPT -14.9%, TDP1 cell CPT 29.1µM* and ClpP mod -0.2%.
`CN1CCCC(CNC(=O)c2cnn(-c3nccc(-c4cccs4)n3)c2C2CC2)C1` (stereo not given) gave DT40 TDP1 no CPT -16.3% and TDP1 cell CPT -8.8%[9.04 µM].
CCOC(=O)c1sc2nc(C)nc(NCc3ccccc3)c2c1C was read as DT40 TDP1 no CPT 20.6µM*, TDP1 cell CPT 10.3µM* and ClpP mod 4.1%.
O=[N+]([O-])c1ccc(/C=N/Nc2ccnc3cc(Cl)ccc23)o1 was read as DT40 TDP1 no CPT 16.4µM* and TDP1 cell CPT 14.6µM*.
`COc1ccc(OC)c(NC(=O)Cc2coc3ccc4ccccc4c23)c1` gave TDP1 inh 7.8%, DT40 TDP1 no CPT 12.6µM*, TDP1 cell CPT inconclusive and ClpP mod -9.3%.
Screening CC(=O)N1CCC(C(=O)Nc2ccc(S(=O)(=O)NCCc3ccccc3)cc2)CC1 returned DT40 TDP1 no CPT -8.4%, TDP1 cell CPT -2.6% and ClpP mod -1.1%.
For Cn1cc(-c2nc3cnc(N4CCNCC4)nc3n(Cc3ccc(F)cc3)c2=O)c2ccccc21 the results were DT40 TDP1 no CPT 7.31µM* and TDP1 cell CPT 5.17µM*.
Screening Brc1ccc(C2Nc3cccc4cccc(c34)N2)s1 returned TDP1 inh 0.0%, DT40 TDP1 no CPT inconclusive, TDP1 cell CPT 20.6µM* and ClpP mod -1.4%.
Screening c1ccc(-c2sc3ccccc3c2-c2ccc(OCCN3CCOCC3)cc2)cc1 returned TDP1 inh 5.0%, DT40 TDP1 no CPT inconclusive, TDP1 cell CPT -27.7% and ClpP mod 31.6µM*.
`O=C1Nc2ccccc2N=C(c2ccc3c(c2)OCO3)C1N(C(=O)c1ccc2ccccc2c1)C1CC1` (stereo not given) gave DT40 TDP1 no CPT 20.6µM*, TDP1 cell CPT 16.4µM* and ClpP mod -15.8%.
CN[C@@H]1[C@@H](O)[C@@H](O[C@@H]2[C@@H](O)[C@H](O[C@H]3O[C@H](CN)[C@@H](O)[C@H](O)[C@H]3O)[C@@H](N)C[C@H]2NC(=O)C(O)CN)OC[C@]1(C)O (stereo not given in full) was read as DT40 TDP1 no CPT -19.3% and TDP1 cell CPT -25.1%.
`Cc1ccc(CCNC(=O)c2cc3n(n2)CCCN(Cc2ccc(C)cc2)C3=O)cc1` gave TDP1 inh -6.2%, DT40 TDP1 no CPT inconclusive, TDP1 cell CPT inconclusive and ClpP mod -3.0%.
O=C(CN1C(=O)NC2(CCc3ccccc32)C1=O)Nc1ccc(Cl)cc1F (stereo not given) was read as DT40 TDP1 no CPT inconclusive, TDP1 cell CPT 8.8% and ClpP mod 0.2%.
`CCOC(=O)C1=C(CSc2nc(-c3ccccc3)ccc2C#N)OC(N)=C(C#N)C1c1ccc(OC)cc1` (stereo not given) gave TDP1 inh 3.0%, DT40 TDP1 no CPT 9.2µM*, TDP1 cell CPT 8.2µM* and ClpP mod -1.8%.
